Screens (PubChem)
mHTT-CaM PPI inh = mHTT-calmodulin interaction abrogation | AID 1671202 | AlphaScreen His-mHTT/GST-CaM binding, luminescence | inhibition, % at 15 µM | P42858 | 3.6% of 190,000 active
Pf apPOL inh = Pf-apPOL DNA polymerase inhibition; Recombinant Pf-apPOL, molecular beacon fluorescence, 1.5 h; inhibition, % at 10 µM; 0.25% of 210,000 active; AID 1794808
A number is an active result; - = inactive; . = no result shown. The list is not random: actives were taken first. Their share in the collection is about 3.5%. Rule as the data show it: active = inhibition above about 50%; inactive = the rest.

SMILES | mHTT-CaM PPI inh | Pf apPOL inh
Cc1cc(C)cc(C(=O)N2CCCN(Cc3nc4ccccc4o3)CC2)c1 | - | -
CCN(CC)C1C(=O)Nc2ccc(Cl)cc2C1c1ccccc1 (stereo unspecified) | 94.6 | -
O=C(NCc1ccccc1Cl)C1CCCN(C(=O)c2ccccc2F)C1 (stereo unspecified) | - | -
Cc1ccc(CCNC(=O)C2CC(=O)N(c3ccc(F)c(Cl)c3)C2)cc1 (stereo unspecified) | - | -
CSc1nnc2c(n1)OC(c1ccc(O)c(O)c1)Nc1ccccc1-2 (stereo unspecified) | - | -
COCCN=C1Nc2ccccc2NC12CCCN(C(=O)Cc1c[nH]c3ccccc13)C2 (stereo unspecified) | - | -
O=C1[C@H](Cc2ccccc2)NC/C=C\C[C@@H](c2ccc(Cl)cc2)N1Cc1ccc(Cl)cc1 | 99 | -
COc1ccc(CCNC(=O)C2CCN(S(=O)(=O)c3ccccc3)CC2)cc1 | - | -
CC1C=C[C@@H]2[C@H](C1)C(=O)N(Cc1ccccc1)[C@H]2c1ccccc1Br (stereo partly specified) | - | -
O=C(CSc1nnc(Cc2ccccc2)n1-c1ccccc1)Nc1ccccc1-c1ccccc1 | - | -
COc1ccc2nc(NC(=O)c3ccc(OC)c(OC)c3)sc2c1 | - | -
O=C(Nc1nnc(CCS(=O)(=O)c2ccccc2)o1)C1COc2ccccc2O1 (stereo unspecified) | 65 | -
Cc1cc(N2C(=O)CSC2c2cccc([N+](=O)[O-])c2)ccc1Br (stereo unspecified) | - | -
Cc1onc(-c2ccc(F)cc2F)c1C(=O)NC1CC1 | - | -
COc1ccc(OC)c(N2C=C(C#N)S(=O)(=O)c3ccc(Cl)cc32)c1 | - | -
Cc1cc(C)n2nc(SCC(=O)NCc3ccccn3)nc2n1 | - | -
O=C(NCCc1ccccc1)N1CCCC1c1nc(-c2cccc(Cl)c2)no1 (stereo unspecified) | 60.6 | -
COc1cccc(NC(=O)Nc2nnc(-c3ccccc3Br)s2)c1 | - | -
CCc1ccccc1NC(=O)c1csc(-c2ccc(C)n2C)n1 | - | -
C=C(C)c1cccc(C(C)(C)NC(=O)NCc2ccc3c(c2)OCO3)c1 | - | -
COc1ccc(C=C2Oc3cc(C)cc(O)c3C2=O)cc1 | - | -
O=C(NC1CCCC1)c1nc2ccccn2c1-c1ccccc1 | - | -
CCc1ccc(-n2c(C)nc3cc(C(=O)NCCCOC)ccc32)cc1 | - | -
CC(=O)Nc1ccccc1NC(=O)COc1ccccc1 | - | -
O=[N+]([O-])c1ccc(C=Nc2ccc(S(=O)(=O)Nc3nccs3)cc2)cc1 | 62 | -
SMILES | mHTT-CaM PPI inh | Pf apPOL inh
CCc1n[nH]c(CC)c1NC(=O)c1cccc(OC)c1 | - | -
CCOc1ccc(NC2=CC(=NS(=O)(=O)c3ccc(OCC)cc3)c3ccccc3C2=O)cc1 | 75.0 | -
COc1cccc(C2N(c3nccs3)C(=O)C3CCCN32)c1OC (stereo unspecified) | - | -
N#CC1=C(N)SC(N)=C(C#N)C1c1ccc(Cl)cc1 | - | -
O=S(=O)(Nc1ccc(Cl)cc1)c1ccc2nncn2c1 | - | -
CC(C)N1Cc2cc(C(=O)NCc3ccc(F)c(Cl)c3)sc2C1 | - | -
Clc1cc(Cl)cc(Nc2nc(-c3ccccc3)cs2)c1 | 96 | -
CCc1ccc(NC(=O)CSC2=NN3CCCC(=O)N=C3S2)cc1 | - | -
Cc1noc(-c2ccc(=O)n(C(C)C)n2)n1 | - | -
O=[N+]([O-])c1ccc(NCCNS(=O)(=O)Cc2ccccc2)c(Cl)c1 | - | -
Cc1cccc(OCC(=O)Nc2cccc(NC(=O)c3ccccc3)c2)c1 | - | -
Cc1ccc(NC(=O)c2csc(-c3ccc(C)n3C)n2)cc1 | 60 | -
COc1cc(C(=O)Nc2ccc(NC(=O)c3ccccc3)cc2)cc(OC)c1OC | - | -
Cc1oc(C2CCN(C(=O)c3cc4ccccc4[nH]3)CC2)nc1C(=O)N(C)C | - | -
COc1ccc(-c2coc3cc4oc(=O)c5c(c4cc23)CCCC5)cc1 | - | -
COc1ccc(/C=C2/C(=O)N(c3ccccc3)N=C2C)cc1Br | - | -
COC(=O)c1cccc(C(=O)N2CCN(c3cc(Cl)ccc3C)CC2)n1 | 97 | -
COc1cccc(Nc2ccc3noc4c3c2C(=O)c2ccccc2-4)c1 | 58 | -
Cc1sc2nc(C)n(Cc3ccc(C(F)(F)F)cc3)c(=O)c2c1C | 88.0 | -
O=C(Cc1noc2ccccc12)Nc1cccc(-c2ccc(N3CCCC3)nn2)c1 | 66.9 | -
Cn1ccc2c(N3CCCCCC3)cc3c(c21)C1CCC3O1 (stereo unspecified) | 66 | -
Cc1oc(C(=O)O)cc1COc1ccc2c(C)c(C)c(=O)oc2c1C | - | -
O=C(NCC1CC1)C1CCN(c2ncccc2-c2nc(-c3ccccc3)no2)CC1 | - | -
Cc1cc(NC=C(C#N)C(=O)c2ccc(Cl)cc2)no1 | . | -
Cc1ccc(C(=O)N2CCC(CCNC(=O)c3ccccc3C)CC2)cc1 | - | -
SMILES | mHTT-CaM PPI inh | Pf apPOL inh
CCC(C)NC(=O)C1CCCN(S(=O)(=O)N2CCCCCC2)C1 (stereo unspecified) | - | -
O=C(CC1CCCC1)N1CCC(O)(c2ccccc2)C(N2CCCC2)C1 (stereo unspecified) | 77 | -
COc1ccc(C2=NN(C(=O)CN3CCOCC3)C(c3ccc(F)cc3)C2)cc1 (stereo unspecified) | - | -
Cc1ccc(NC(=O)CN2CCN(C3c4ccccc4-c4ccccc43)CC2)cc1F | - | -
COc1cccc(Oc2c(C)oc3c4c(ccc3c2=O)OCN(Cc2ccccn2)C4)c1 | 100 | -
Cc1cc(C)c(S(=O)(=O)NCCn2c(C)cc3ccccc32)c(C)c1 | 62.0 | -
Clc1ccc(-c2csc(Nc3ccc(Oc4ccccc4)cc3)n2)cc1 | 52 | -
COc1cc(CN2CCN(c3ccc(Cl)cc3)CC2)cc(OC)c1OC | - | -
CCCC(=O)NC(c1ccc(Cl)cc1)c1ccc2cccnc2c1O (stereo unspecified) | 99 | -
O=C(/C=C/c1ccc(-c2ccc(Cl)cc2)o1)c1ccco1 | 57.7 | -
Cc1noc(C)c1CN1CCn2c1nc(-c1ccccc1)cc2=O | - | -
COCCC1CCN(C(=O)c2ccccc2OC)CC1 | - | -
CCCCCc1cc(=O)oc2c(C(CCN3CCCCC3)c3ccc(OC)cc3)c(OC)cc(OC)c12 (stereo unspecified) | 100.1 | -
COc1ccccc1C(CC(=O)O)c1ccc2c(c1)OCO2 (stereo unspecified) | - | -
O=C(Nc1cccc([N+](=O)[O-])c1)c1ccc2nc(N3C(=O)CCC3=O)sc2c1 | - | -
CCOCCCNC(=O)c1ccc2c(c1)ncn2-c1ccc(C)c(Cl)c1 | 84 | -
CN(Cc1ccccc1)C(=O)c1cc2c(n1C)CCN(Cc1cccc(F)c1)C2 | 59 | -
COc1ccc(C(=O)Nc2ccccc2C(F)(F)F)cc1OC | - | -
O=C(c1ccc(F)cc1F)N1CCC(n2nc(-c3ccsc3)ccc2=O)CC1 | 100 | -
CC1(C)CC(=O)C2=C(C1)N(c1cccc(C(F)(F)F)c1)C(N)=C(C#N)C2c1ccsc1 (stereo unspecified) | - | -
Cc1cccc(-c2cnc(N3CCC(C(=O)Nc4ccc(F)cc4)CC3)nc2)c1 | 100 | -
Cc1ccc(CNc2ncnc3c2CCC3)o1 | - | -
Cc1ccc(Nc2nc(-c3ccc([N+](=O)[O-])cc3)cs2)cc1C | 75.2 | -
CN(C)c1ccc(CNC(=O)C2CCCN(c3ccncc3)C2)cc1 (stereo unspecified) | - | -
